From PubChem BioAssay (Tox21)
Where “and” joins values, the source holds several entries; their conditions need not be identical. Equal values may be shown once. Inconclusive results are not listed. Where a structure was tested more than once in an assay, its records may differ in their call. Calls of active or inactive are those of the source. Unless noted, calls follow the shape of the dose curve; as a rule, active = well fitted curve in the direction sought with a large enough effect in the repeat runs; inconclusive = weak or mixed curves; inactive = no such curve, though single readings can be large; an effect the other way counts as inactive or inconclusive.

Legend:
[1] = qHTS assay to identify small molecule antagonists of the estrogen receptor alpha (ER-alpha) signaling pathway using the BG1 cell line in the presence of 0.1 nM 17-beta-estradiol - cell viability counter screen (AID 1259241); also: nearly all actives have a fitted effect of over 40% in size; also: potency is read from the fitted curve at half-maximal effect
Summary of the method: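 Cells were plated and left 24 hr, compounds in DMSO were pinned in, 17beta-estradiol was added to 0.1 nM final, and after 22 hr CellTiter-Fluor reagent was added for 30 min before fluorescence was read.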

[2] = qHTS assay to identify small molecule antagonists of the androgen receptor (AR) signaling pathway using the MDA cell line in the presence of 0.5 nM R1881 - cell viability counter screen (AID 1259242); also: nearly all actives have a fitted effect of over 45% in size; also: potency is read from the fitted curve at half-maximal effect
Summary of the method: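 Steps: plate MDA-kb2 cells, rest 5 hr at 37C without CO2; pin in compounds in DMSO; add R1881 to 0.5 nM final; incubate 16 hr; add CellTiter-Fluor, 30 min; read fluorescence.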

[3] = biological target: Estrogen receptor (Homo sapiens) (UniProt P03372); assay: qHTS assay to identify small molecule antagonists of the estrogen receptor alpha (ER-alpha) signaling pathway using the BG1 cell line in the presence of 0.1 nM 17-beta-estradiol (AID 1259244); also: nearly all actives have a fitted effect of over 50% in size; also: potency is read from the fitted curve at half-maximal effect
Sequence of Estrogen receptor (Homo sapiens) (P03372 whole entry, looked up): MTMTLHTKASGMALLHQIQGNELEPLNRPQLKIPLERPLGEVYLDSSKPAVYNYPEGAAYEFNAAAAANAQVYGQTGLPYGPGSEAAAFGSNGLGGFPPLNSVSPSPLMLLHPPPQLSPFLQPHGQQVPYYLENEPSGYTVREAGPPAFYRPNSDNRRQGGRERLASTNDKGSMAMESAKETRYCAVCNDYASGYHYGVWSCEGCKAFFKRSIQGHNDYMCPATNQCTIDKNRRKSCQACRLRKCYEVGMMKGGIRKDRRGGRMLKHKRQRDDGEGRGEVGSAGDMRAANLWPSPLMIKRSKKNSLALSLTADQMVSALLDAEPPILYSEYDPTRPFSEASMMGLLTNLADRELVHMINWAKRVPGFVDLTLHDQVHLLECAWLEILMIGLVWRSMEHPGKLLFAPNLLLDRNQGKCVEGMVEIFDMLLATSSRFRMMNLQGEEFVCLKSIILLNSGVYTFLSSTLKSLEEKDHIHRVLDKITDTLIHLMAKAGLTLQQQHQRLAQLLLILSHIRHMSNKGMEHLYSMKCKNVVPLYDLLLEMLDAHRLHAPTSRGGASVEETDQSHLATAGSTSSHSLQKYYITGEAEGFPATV
Summary of the method: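 Antagonist mode: compounds in DMSO are pinned onto VM7Luc4E2 reporter cells, 0.1 nM final 17beta-estradiol is added, and after 22 h at 37C luciferase luminescence is measured with ONE-Glo.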

[4] = qHTS assay to identify small molecule HDAC inhibitors (AID 1259364); also: potency is read from the fitted curve at half-maximal effect;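 also: wild-type HCT-116 cells with endogenous class I/II HDAC activity; nearly all actives have a fitted effect of over 45% in size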; as to activity change, negative = inhibition: top concentration of the series differs between compounds
Summary of the method: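 Cells (HCT-116, wild type) are seeded at 1,500 per well, incubated overnight, treated with compound in DMSO for 2 hr, then developed with HDAC-Glo I/II reagent for 30 min at room temperature.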

[5] = qHTS assay to identify small molecule HDAC inhibitors - cell viability counter screen (AID 1259365); also: nearly all actives have a fitted effect of over 50% in size; also: potency is read from the fitted curve at half-maximal effect; as to activity change, negative = cytotoxicity: series mostly up to about 92 µM
Summary of the method: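 Counter screen in wild-type HCT-116 cells: compounds dissolved in DMSO are pin-transferred onto overnight-plated cells and left 2hr at 37C. ATP-based CellTiter-Glo luminescence then measures viable cells.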

[6] = qHTS assay to identify small molecule agonists of the sonic hedgehog signaling (Shh) pathway - cell viability counter screen (AID 1259366); also: nearly all actives have a fitted effect of over 50% in size; also: potency is read from the fitted curve at half-maximal effect
Summary of the method: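 Cells are plated at 2,000 per well and left 4hr at 37C, 5% CO2 before compound addition. After 23hr of treatment, CellTiter-Fluor reagent is added for 1hr at 37C and fluorescence is measured.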

[7] = qHTS assay to identify small molecule antagonists of the sonic hedgehog signaling (Shh) pathway - cell viability counter screen (AID 1259367); also: nearly all actives have a fitted effect of over 55% in size; also: potency is read from the fitted curve at half-maximal effect
Summary of the method: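 Fluorescence read-out (CellTiter-Fluor, 1 hr at 37C) taken after 23 hr compound treatment of 3T3 Gli1-Luc cells stimulated with conditioned medium. Cells were seeded at 2,000 per well and pre-incubated 4 hr.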

[8] = qHTS assay to identify small molecule agonists of the sonic hedgehog signaling (Shh) pathway (AID 1259368; calls by dose curve;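 also: NIH/3T3-derived 3T3Gli1-Luc cells carrying a stable Gli1-driven firefly luciferase reporter; series mostly up to about 92 µM; nearly all actives have a fitted effect of over 15% in size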)
Summary of the method: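 Cells of a mouse NIH/3T3 clone stably expressing luciferase under the Gli1 transcriptional response element are exposed to test chemicals for 24 hr at 37 C. Pathway activation is detected as a rise in luminescence.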

[9] = qHTS assay to identify small molecule antagonists of the sonic hedgehog signaling (Shh) pathway (AID 1259369; calls by dose curve; also: nearly all actives have a fitted effect of over 45% in size; also: potency is read from the fitted curve at half-maximal effect)
Summary of the method: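 Cells are plated and held 4hr at 37 C, compounds (DMSO) are pinned in, conditioned medium is added to stimulate the pathway, and after 24hr luciferase reagent is added for 30min before luminescence is read.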

[10] = biological target: Estrogen receptor beta (Homo sapiens) (UniProt Q92731); assay: qHTS assay to identify small molecule agonists of the estrogen receptor beta (ER-beta) signaling pathway (AID 1259377; active = well fitted activation curve with a large enough effect in the signal ratio in the repeat runs, not every such curve was filed as active; the % refers to the signal ratio)
Sequence of Estrogen receptor beta (Homo sapiens) (Q92731 whole entry, looked up, the tested form may be a part): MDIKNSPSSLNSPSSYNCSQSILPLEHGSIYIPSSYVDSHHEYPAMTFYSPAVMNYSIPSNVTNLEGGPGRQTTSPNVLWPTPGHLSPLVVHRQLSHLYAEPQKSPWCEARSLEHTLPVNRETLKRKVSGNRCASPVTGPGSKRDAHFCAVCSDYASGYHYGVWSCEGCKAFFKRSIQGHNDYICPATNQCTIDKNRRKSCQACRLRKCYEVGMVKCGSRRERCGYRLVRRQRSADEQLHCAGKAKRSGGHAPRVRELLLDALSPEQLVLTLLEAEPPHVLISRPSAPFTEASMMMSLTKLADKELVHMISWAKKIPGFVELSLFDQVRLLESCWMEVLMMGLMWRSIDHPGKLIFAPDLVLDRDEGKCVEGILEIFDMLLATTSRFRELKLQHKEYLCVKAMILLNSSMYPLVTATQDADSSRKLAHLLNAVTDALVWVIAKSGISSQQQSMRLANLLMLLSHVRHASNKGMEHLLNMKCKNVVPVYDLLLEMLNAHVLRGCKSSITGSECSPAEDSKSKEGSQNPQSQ
Summary of the method: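 Agonist mode cell assay in GripTite HEK293T cells expressing an ER-beta fusion that drives beta-lactamase from an Upstream Activator Sequence; 16 hr compound exposure at 37C, then 2 h LiveBLAzer B/G FRET substrate at room temperature, fluorescence read-out.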

[11] = qHTS assay to identify small molecule agonists of the androgen receptor (AR) signaling pathway in the presence of an antagonist - cell viability counter screen (AID 1259379); also: nearly all actives have a fitted effect of over 25% in size; also: potency is read from the fitted curve at half-maximal effect;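 as to activity change, negative = cytotoxicity: MDA-kb2 human breast cancer cells carrying an MMTV luciferase reporter; series mostly up to about 92 µM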
Summary of the method: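 Cytotoxicity is assessed by CellTiter-Fluor in MDA-kb2 cells carrying an MMTV-driven luciferase reporter. Cells receive 3.0uM nilutamide plus compounds at 15 concentrations and incubate 16 hr at 37C without CO2 before fluorescence reading.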

[12] = qHTS assay to identify small molecule agonists of the estrogen receptor beta (ER-beta) signaling pathway - cell viability counter screen (AID 1259380); also: nearly all actives have a fitted effect of over 30% in size; also: potency is read from the fitted curve at half-maximal effect
Summary of the method: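 Cytotoxicity is measured in parallel with the reporter screen: after 16 hr compound exposure at 37C and a 2 hr LiveBLAzer step, CellTiter-Glo is added to the same ER-beta-UAS-bla HEK293T wells and luminescence read after 30 min.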

[13] = qHTS assay to identify small molecule antagonists of the estrogen receptor beta (ER-beta) signaling pathway - cell viability counter screen (AID 1259382); also: nearly all actives have a fitted effect of over 55% in size; also: potency is read from the fitted curve at half-maximal effect; as to activity change, negative = cytotoxicity: series mostly up to about 92 µM
Summary of the method: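 Cytotoxicity counter screen multiplexed with the beta-lactamase antagonist assay: GripTite HEK293T ER-beta-bla cells were treated 16 hr with test chemicals in the presence of 1nM 17-beta-estradiol, and viability was measured by CellTiter-Glo.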

[14] = biological target: Estrogen receptor (Homo sapiens) (UniProt P03372); assay: qHTS assay to identify small molecule agonists of the estrogen receptor alpha (ER-alpha) signaling pathway in the presence of an antagonist (AID 1259383; calls by dose curve; also: top concentration of the series differs between compounds; nearly all actives have a fitted effect of over 15% in size)
Summary of the method: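 Agonist-mode confirmation in the presence of the ER antagonist ICI-182,780 at 10.0nM final. Breast-derived VM7Luc4E2 reporter cells were exposed to compounds for 22hr, and ERE-driven luciferase was quantified by luminescence.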

[15] = qHTS assay to identify small molecule agonists or antagonists of the thyroid stimulating hormone receptor (TSHR) signaling pathway - wild type cell line counter screen (AID 1259384; calls by dose curve)
Summary of the method: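 Wild-type Hek293 cells, 800/well, 18 h at 37C, then compound with Ro20-1724 for 30 min RT. cAMP by HTRF (cAMP-d2/anti-cAMP cryptate), 1 h RT, fluorescence read. 15 concentrations, triplicates.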

[16] = biological target: Thyrotropin receptor (Homo sapiens) (UniProt P16473); assay: qHTS assay to identify small molecule antagonists of the thyroid stimulating hormone receptor (TSHR) signaling pathway (AID 1259385; calls by dose curve; also: nearly all actives have a fitted effect of over 20% in size; also: potency is read from the fitted curve at half-maximal effect)
Sequence of Thyrotropin receptor (Homo sapiens) (P16473 whole entry, looked up): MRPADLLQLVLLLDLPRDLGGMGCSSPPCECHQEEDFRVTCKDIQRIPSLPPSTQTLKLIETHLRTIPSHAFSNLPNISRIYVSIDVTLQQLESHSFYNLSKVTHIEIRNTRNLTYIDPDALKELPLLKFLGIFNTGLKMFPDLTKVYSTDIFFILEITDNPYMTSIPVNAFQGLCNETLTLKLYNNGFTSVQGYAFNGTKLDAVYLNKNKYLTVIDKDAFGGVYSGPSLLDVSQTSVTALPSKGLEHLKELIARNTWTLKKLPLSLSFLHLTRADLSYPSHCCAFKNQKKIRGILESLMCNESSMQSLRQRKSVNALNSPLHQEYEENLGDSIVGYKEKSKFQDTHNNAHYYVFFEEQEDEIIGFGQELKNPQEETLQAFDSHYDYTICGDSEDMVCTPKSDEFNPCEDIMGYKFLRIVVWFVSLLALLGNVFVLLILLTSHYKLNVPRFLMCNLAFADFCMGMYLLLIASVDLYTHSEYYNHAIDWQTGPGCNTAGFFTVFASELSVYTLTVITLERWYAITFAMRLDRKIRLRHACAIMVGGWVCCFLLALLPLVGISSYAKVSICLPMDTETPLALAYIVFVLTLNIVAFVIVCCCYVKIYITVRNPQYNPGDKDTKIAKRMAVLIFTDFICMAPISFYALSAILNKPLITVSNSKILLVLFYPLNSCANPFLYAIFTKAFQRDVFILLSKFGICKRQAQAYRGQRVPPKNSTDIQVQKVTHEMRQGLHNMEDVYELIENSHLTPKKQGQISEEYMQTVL
Summary of the method: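 TSHR-HEK293 cells (800/well) plated 18 h, then compounds with Ro20-1724 and TSH at 1.5 ng/mL final, 30 min at room temperature. cAMP quantified by HTRF (cAMP-d2/anti-cAMP-cryptate, 1 h); 15 concentrations in triplicate.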

[17] = biological target: Estrogen receptor beta (Homo sapiens) (UniProt Q92731); assay: qHTS assay to identify small molecule antagonists of the estrogen receptor beta (ER-beta) signaling pathway (AID 1259378; active = well fitted inhibition curve with a large enough effect in the signal ratio in the repeat runs, not every such curve was filed as active; the % refers to the signal ratio; also: potency is read from the fitted curve at half-maximal effect)
Summary of the method: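 ER-beta-UAS-bla HEK293T cells in 2% charcoal-stripped FBS medium treated with compound plus 1nM final 17-beta-estradiol for 16 hr at 37C. Beta-lactamase reporter read by FRET substrate fluorescence after 2 hours at room temperature.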

[18] = biological target: Androgen receptor (Homo sapiens) (UniProt P10275); assay: qHTS assay to identify small molecule agonists of the androgen receptor (AR) signaling pathway in the presence of an antagonist (AID 1259381; calls by dose curve; also: nearly all actives have a fitted effect of over 15% in size)
Sequence of Androgen receptor (Homo sapiens) (P10275 whole entry, looked up): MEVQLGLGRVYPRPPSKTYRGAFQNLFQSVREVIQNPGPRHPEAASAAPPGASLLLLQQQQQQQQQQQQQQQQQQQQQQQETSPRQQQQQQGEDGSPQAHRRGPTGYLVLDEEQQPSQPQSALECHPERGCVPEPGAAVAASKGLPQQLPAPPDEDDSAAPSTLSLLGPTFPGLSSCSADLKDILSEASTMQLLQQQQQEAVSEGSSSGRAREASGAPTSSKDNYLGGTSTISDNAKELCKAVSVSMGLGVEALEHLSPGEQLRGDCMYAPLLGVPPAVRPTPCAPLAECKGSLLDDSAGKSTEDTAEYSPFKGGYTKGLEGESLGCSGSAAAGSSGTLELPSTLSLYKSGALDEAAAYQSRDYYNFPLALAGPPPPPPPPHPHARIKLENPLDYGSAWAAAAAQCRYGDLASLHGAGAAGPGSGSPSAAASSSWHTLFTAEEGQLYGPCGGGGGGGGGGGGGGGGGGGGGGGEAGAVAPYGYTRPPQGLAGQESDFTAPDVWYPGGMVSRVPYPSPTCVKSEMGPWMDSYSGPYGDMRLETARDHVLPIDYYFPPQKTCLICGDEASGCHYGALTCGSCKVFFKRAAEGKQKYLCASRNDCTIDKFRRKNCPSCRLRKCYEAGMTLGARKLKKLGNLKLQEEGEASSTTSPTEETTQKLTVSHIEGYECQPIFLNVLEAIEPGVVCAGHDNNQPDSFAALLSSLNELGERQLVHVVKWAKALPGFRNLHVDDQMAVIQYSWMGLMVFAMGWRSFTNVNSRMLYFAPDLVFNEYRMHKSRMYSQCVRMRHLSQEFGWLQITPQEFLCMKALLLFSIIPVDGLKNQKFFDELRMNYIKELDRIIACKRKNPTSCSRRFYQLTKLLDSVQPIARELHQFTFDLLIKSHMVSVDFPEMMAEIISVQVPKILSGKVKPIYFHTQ
Summary of the method: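 Agonist-mode confirmation screen: human MDA-kb2 cells stably expressing luciferase under an MMTV promoter bearing AR and GR response elements, co-treated with 3.0uM nilutamide (final). Luminescence measured after 16hr compound incubation.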

[19] = qHTS assay to identify small molecule phospholipidosis (PLD) inducers (AID 1259344; active = well fitted curve in the direction sought with a large enough effect; an effect the other way counts as inactive or inconclusive)
Summary of the method: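 Read-out is LipidTOX Red fluorescence (ex 595/em 615) imaged in HepG2 cells after 24 h compound exposure at 37 C, with Hoechst nuclear counterstain (ex 352/em 461) allowing per-cell normalisation.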
% is scaled to controls: 0 for no effect and ±100 for the full control effect.

Cc1ccc2oc(CN(Cc3ccccc3)C(=O)Nc3c(F)cc(F)cc3F)c(-c3ccc(Cl)cc3)c2c1
inactive: Potency [1] | Potency [2] | Potency [3] | Potency [4] | Potency [5] | Potency [6] | Potency [7] | Potency [8] | Potency [9] | Potency [10] | Potency [11] | Potency [12] | Potency [13] | Potency [14] | outcome [15] | Potency [16]

O=CC=C(c1ccccc1)c1ccccc1
inactive: Potency [1] | Potency [2] | Potency [4] | Potency [5] | Potency [8] | Potency [14] | outcome [15] | Potency [16]
active: Potency [3] 69.1 µM | Potency [6] 49 µM | Potency [17] 7.76 µM | Potency [12] 27.5 µM

CCCC(C)c1ccccc1O (centres undefined)
inactive: Potency [1] | Potency [2] | Potency [3] | Potency [4] | Potency [5] | Potency [8] | Potency [10] | Potency [17] | Potency [11] | Potency [12] | Potency [13] | Potency [14] | outcome [15] | Potency [16]

CCC(CN)=C(c1ccccc1)c1ccccc1
inactive: Potency [1] | Potency [2] | Potency [3] | Potency [4] | Potency [5] | Potency [6] | Potency [7] | Potency [8] | Potency [10] | Potency [18] | Potency [14] | outcome [15]
active: Potency [17] 23.7 µM | Potency [12] 21.1 µM

CSc1cnc(C)cn1
inactive: Potency [1] | Potency [2] | Potency [3] | Potency [5] | Potency [6] | Potency [7] | Potency [8] | Potency [9] | Potency [10] | Potency [17] | Potency [11] | Potency [12] | Potency [13] | outcome [15] | Potency [16]

COCCCC/C(=N\OCCN)c1ccc(C(F)(F)F)cc1
active: Potency [17] 29.8 µM | Potency [12] 13.3 µM | Potency [16] 29.8 µM
inactive: Potency [1] | Potency [2] | Potency [3] | Potency [4] | Potency [5] | Potency [6] | Potency [7] | Potency [8] | Potency [10] | outcome [15]

O=C1CCCCCN1SSN1CCCCCC1=O
active: Potency [6] 19.3 µM | Potency [7] 54.5 µM | Potency [9] 9.69 µM
inactive: Potency [1] | Potency [2] | Potency [3] | Potency [4] | Potency [5] | Potency [8] | Potency [10] | Potency [11] | Potency [12] | Potency [13] | Potency [14] | Potency [16]

CCCC(c1cc(C(C)(C)C)c(O)cc1C)c1cc(C(C)(C)C)c(O)cc1C
inactive: Potency [4] | Potency [8] | Potency [14] | outcome [15]
active: Potency [1] 61.9 µM | Potency [2] 49.2 µM | Potency [3] 27.6 µM | Potency [5] 49.2 µM | Potency [6] 22 µM | Potency [7] 17.4 µM | Potency [9] 13.9 µM | Potency [12] 12.3 µM | Potency [13] 13.9 µM

CCCCCCCC[P+](CCCCCCCC)(CCCCCCCC)CCCCCCCC
active: Potency [1] 21.6 µM | Potency [2] 4.3 µM | Potency [3] 0.43 µM | Potency [5] 34.2 µM | Potency [6] 12.1 µM | Potency [7] 17.1 µM | Potency [9] 0.483 µM | Potency [11] 2.42 µM | Potency [12] 8.58 µM | Potency [16] 68.2 µM
inactive: Potency [4] | Potency [8] | Potency [14] | outcome [15]

CCC(N)(CO)CO
inactive: Potency [1] | Potency [2] | Potency [3] | Potency [4] | Potency [5] | Potency [6] | Potency [7] | Potency [8] | Potency [10] | Potency [17] | Potency [11] | Potency [12] | Potency [13] | Potency [14]

Nc1ccccc1O
active: Potency [1] 53.8 µM | Potency [3] 30.2 µM | Potency [6] 24 µM | Potency [9] 6.77 µM
inactive: Potency [2] | Potency [5] | Potency [8] | Potency [14] | outcome [15] | Potency [16]

CC(NN)c1ccccc1 (centres undefined)
inactive: activity change, negative = cytotoxicity [1] 6.27% [at 19 µM] | viability change, negative = cytotoxic [2] -1.49% [at 19 µM] | Potency [19] | activity change, negative = inhibition [4] 0.741% [at 19 µM] | activity change, negative = cytotoxicity [5] 0.995% [at 19 µM] | viability change, negative = cytotoxic [6] 2.68% [at 19 µM] | Potency [7] | activity change [8] 1.23% [at 18.9 µM, stronger effect = higher value] | activity change, negative = inhibition [9] 19.3% [at 19 µM] | activity change, negative = cytotoxicity [11] -0.324% [at 19 µM] | activity change, negative = cytotoxicity [12] -2.17% [at 19 µM] | activity change, negative = cytotoxicity [13] 1.73% [at 19 µM] | cAMP activity change [15] 0.522% [at 18.9 µM] | activity change, negative = inhibition [16] -2.3% [at 19 µM]

O=c1cc(-c2ccc(O)cc2)oc2cc(O)cc(O)c12
active: Potency [4] 8.75 µM and 17.2 µM | Potency [6] 61.9 µM and 38.6 µM | Potency [7] 48.6 µM
inactive: Potency [1] | Potency [2] | Potency [5] | Potency [8] | Potency [12] | Potency [13] | outcome [15] | Potency [16]
inactive and 30.6 µM (active): Potency [9]

CNc1ccc(O)cc1
inactive: Potency [8]
active: Potency [1] 21.6 µM | Potency [2] 61 µM | Potency [5] 48.5 µM | Potency [6] 12.2 µM | Potency [7] 15.3 µM | Potency [11] 61 µM | Potency [12] 30.6 µM | Potency [13] 61 µM

O=C(O)c1c(Cl)cccc1Cl
inactive: Potency [1] | Potency [2] | Potency [4] | Potency [5] | Potency [6] | Potency [7] | Potency [8] | Potency [9] | Potency [10] | Potency [17] | Potency [11] | Potency [12] | outcome [15] | Potency [16]
